“And” between values parts separate entries of the source, which are not always exact repeats. Identical values can stand only once. Results filed as inconclusive are left out. More than one record can exist for a structure, and the calls need not agree. The source made the active and inactive calls. How the source made its calls, unless noted: active means hit-call score of the fitted dose curve at least 0.9, where 1 is the maximum; inconclusive means response in the unintended direction; inactive means score below 0.9.

System in the first test: not listed separately
In words: CCTE_Shafer_MEA_dev_per_burst_spike_percent: CCTE's Neural Network Formation Assay for Percent of Spikes in a Burst, Shafer Lab (AID 2284032; active means hit-call score of the fitted dose curve at least 0.9, where 1 is the maximum; inactive means score below 0.9;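 on AC50: fitted as a decrease in burst spike percentage below DMSO baseline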). In outline:
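Value is trapezoidal AUC over recordings on days 5, 7, 9 and 12 of the well-mean fraction of spikes falling in single-electrode bursts; rat cortical cultures exposed continuously from plating, treatment renewed DIV 5 and 9, fitted downward against DMSO.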
Regarding `COP(=O)(OC)OC(Br)C(Cl)(Cl)Br` (centres undefined), the concentration at half-maximal activity (AC50) (usually the concentration giving half of the maximal activity seen) is 7.85 µM (active) and 19.1 µM (active).

For `CCOP(=S)(OCC)Oc1ccc([N+](=O)[O-])cc1`, the outcome was inactive.

Turning to `CCOP(=O)(NC(C)C)Oc1ccc(SC)c(C)c1` (centres undefined), the AC50 was 40.7 µM (active) and the outcome was inactive.

Consider `CCCSP(=O)(OCC)Oc1ccc(Br)cc1Cl` (centres undefined), for which the compound was classed as inactive.

In the case of `CON=C(C(=O)OC)c1ccccc1CON=C(C)c1cccc(C(F)(F)F)c1`, the concentration at half-maximal activity (AC50) is 1.11 µM (active) and 1.32 µM (active).

Regarding `CC(Oc1cccc(Cl)c1)C(=O)O` (centres undefined), the call was inactive.

Consider `CCOP(=S)(OCC)Oc1cc(C)nc(C(C)C)n1`, for which the AC50 is 50 µM (active) and the compound was called inactive.

With `CCCSP(=O)(OCC)SCCC`, the AC50 was 50 µM (active) and 50.5 µM (active).

Consider `CCOP(=O)(OCC)Oc1cc(C)nc(C(C)C)n1`, for which the compound was classed as inactive.

Regarding `CCOP(=S)(OCC)OC(Cl)C(Cl)(Cl)Cl` (centres undefined), the AC50 was 50 µM (active) and 19 µM (active).

Regarding `S=C1NCCN1`, the outcome was inactive.

For the compound `CCOP(=O)(SC(C)CC)N1CCSC1=O` (centres undefined), the call was inactive.

For the compound `CCCCSP(=O)(SCCCC)SCCCC`, the AC50 was 31.1 µM (active) and 49.9 µM (active).

System in a further test: not listed separately
In words: CCTE_Deisenroth_AIME_384WELL_CTox_Active: Cytotoxicity Assessment (CTOX) in CCTE's 384-well Estrogen Receptor Transactivation Assay with AIME metabolic competence (metabolism positive), Deisenroth Lab (AID 2284037).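 Further: chemicals first conditioned 2 h by alginate-bound induced rat liver S9 before cells; activity means signal loss indicating cell death.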 An outline of the steps: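 Chemicals pre-incubated 2 hours with alginate-immobilised phenobarbital/beta-naphthoflavone-induced male Sprague Dawley rat liver S9, then conditioned medium applied 24 hour to VM7Luc4E2 cells. Viability by fluorogenic protease substrate; 10-point series 0.002 - 200 uM.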
Consider `O=C(O)c1cc(Oc2ccc(C(F)(F)F)cc2Cl)ccc1[N+](=O)[O-]`, for which the outcome was inactive.

`CCCSP(=O)(OCC)Oc1ccc(Br)cc1Cl` (centres undefined): the result was inactive.

As to `CON=C(C(=O)OC)c1ccccc1CON=C(C)c1cccc(C(F)(F)F)c1`, the half-maximal activity concentration (AC50) is 19.8 µM (active).

`COc1ccc(C(=CC(=O)N2CCOCC2)c2ccc(Cl)cc2)cc1OC`: the call was inactive.

Consider `CCC(=O)Nc1ccc(Cl)c(Cl)c1`, for which the AC50 was 19.8 µM (active).

Regarding `C#CC(C)(C)NC(=O)c1cc(Cl)cc(Cl)c1`, the compound was classed as inactive.

Consider `Nc1nc(N)nc(NC2CC2)n1`, for which the call was inactive.

Turning to `COP(=O)(OC)SCn1c(=O)oc2cc(Cl)cnc21`, the outcome was inactive.

Consider `CCC(=NOC/C=C/Cl)C1=C(O)CC(C2CCOCC2)CC1=O` (centres undefined), for which the compound was classed as inactive.

Regarding `CCCCOC(=O)[C@@H](C)Oc1ccc(Oc2ccc(C#N)cc2F)cc1`, the compound was classed as inactive.

Consider `CCOP(=O)(SC(C)CC)N1CCSC1=O` (centres undefined), for which the compound was called inactive.

As to `CC1(C(=O)Nc2ccc(O)c(Cl)c2Cl)CCCCC1`, the call was inactive.

System in the next test: not listed separately
In words: CCTE_Deisenroth_AIME_384WELL_CTox_Inactive: Cytotoxicity Assessment (CTOX) in CCTE's 384-well Estrogen Receptor Transactivation Assay without AIME metabolic competence (metabolism negative), Deisenroth Lab (AID 2284039).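 Further: cell viability via live-cell protease substrate cleaved to fluorescent probe; cells exposed 24 h to medium preincubated 2 h with alginate-water beads without S9; loss of fluorescence signal means loss of viability.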 An outline of the steps: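 VM7Luc4E2 cells, metabolism-negative arm: test chemicals (0.002–200 uM, 10 points) pre-incubated 2 h with alginate-water microspheres, then medium transferred to cells for 24 h. Viability read as protease-substrate cleavage to fluorescent probe; loss-of-signal, bidirectional fitting.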
For `CC(C1CC1)C(O)(Cn1cncn1)c1ccc(Cl)cc1` (centres undefined), the compound was classed as inactive.

Take `CCOP(=O)(NC(C)C)Oc1ccc(SC)c(C)c1` (centres undefined): the result was inactive.

As for `O=C(O)c1cc(Oc2ccc(C(F)(F)F)cc2Cl)ccc1[N+](=O)[O-]`, the result was inactive.

Consider `CCCSP(=O)(OCC)Oc1ccc(Br)cc1Cl` (centres undefined), for which the call was inactive.

For the compound `CON=C(C(=O)OC)c1ccccc1CON=C(C)c1cccc(C(F)(F)F)c1`, the outcome was inactive.

Turning to `CCC(CC)Nc1c([N+](=O)[O-])cc(C)c(C)c1[N+](=O)[O-]`, the result was inactive.

In the case of `COc1ccc(C(=CC(=O)N2CCOCC2)c2ccc(Cl)cc2)cc1OC`, the call was inactive.

In the case of `CCC(=O)Nc1ccc(Cl)c(Cl)c1`, the compound was classed as inactive.

Regarding `C#CC(C)(C)NC(=O)c1cc(Cl)cc(Cl)c1`, the call was inactive.

Consider `CSc1nc(NC(C)C)nc(NC(C)C)n1`, for which the outcome was inactive.

Take `Nc1nc(N)nc(NC2CC2)n1`: the result was inactive.

Regarding `COP(=O)(OC)SCn1c(=O)oc2cc(Cl)cnc21`, the AC50 was 100 µM (active).

For the compound `CCC(=NOC/C=C/Cl)C1=C(O)CC(C2CCOCC2)CC1=O` (centres undefined), the compound was called inactive.

On to `CCOP(=O)(SC(C)CC)N1CCSC1=O` (centres undefined), for which the result was inactive.

As for `CC1(C(=O)Nc2ccc(O)c(Cl)c2Cl)CCCCC1`, the compound was called inactive.

System in a further test: not listed separately
In words: CCTE_Shafer_MEA_dev_active_electrodes_number: CCTE's Neural Network Formation Assay for Number of Active Electrodes, Shafer Lab (AID 2284040).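 On AC50: potency for loss of active electrodes versus DMSO so lower counts are hits.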 In outline: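 Developing rat cortical networks on MEAs, exposed DIV 0–12. Value is the AUC of active-electrode counts (≥5 spikes/min) from days 5, 7, 9, 12, relative to DMSO.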
Take `COP(=O)(OC)OC(Br)C(Cl)(Cl)Br` (centres undefined): the AC50 was 7.62 µM (active) and 14.8 µM (active).

For `CCOP(=S)(OCC)Oc1ccc([N+](=O)[O-])cc1`, the compound was classed as inactive.

Consider `CCOP(=O)(NC(C)C)Oc1ccc(SC)c(C)c1` (centres undefined), for which the AC50 is 33.4 µM (active) and the result was inactive.

With `CCCSP(=O)(OCC)Oc1ccc(Br)cc1Cl` (centres undefined), the result was inactive.

As for `CON=C(C(=O)OC)c1ccccc1CON=C(C)c1cccc(C(F)(F)F)c1`, the concentration at half-maximal activity (AC50) is 775 nM (active) and 838 nM (active).

Take `CC(Oc1cccc(Cl)c1)C(=O)O` (centres undefined): the compound was called inactive.

Regarding `CCOP(=S)(OCC)Oc1cc(C)nc(C(C)C)n1`, the AC50 is 75.9 µM (active).

In the case of `CCCSP(=O)(OCC)SCCC`, the AC50 is 27.9 µM (active) and 50.5 µM (active).

Take `CCOP(=O)(OCC)Oc1cc(C)nc(C(C)C)n1`: the result was inactive.

On to `CCOP(=S)(OCC)OC(Cl)C(Cl)(Cl)Cl` (centres undefined), for which the concentration at half-maximal activity (AC50) is 50 µM (active) and 22.9 µM (active).

On to `S=C1NCCN1`, for which the concentration at half-maximal activity (AC50) was 3.82 µM (active).

As to `CCOP(=O)(SC(C)CC)N1CCSC1=O` (centres undefined), the call was inactive.

Turning to `CCCCSP(=O)(SCCCC)SCCCC`, the AC50 is 34.3 µM (active) and 15.2 µM (active).

The target in another test is Estrogen receptor (Homo sapiens) (UniProt P03372). In words: CCTE_Deisenroth_AIME_384WELL_LUC_Shift: CCTE's 384-well Estrogen Receptor Transactivation Assay with AIME metabolic competence data shift (ERTA luciferase; difference in metabolism positive and negative), Deisenroth Lab (AID 2284041; active means hit-call score of the fitted dose curve at least 0.9, where 1 is the maximum; inactive means score below 0.9;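 further: shift is response with S9 minus without S9 so positive means metabolism raised ER signal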). An outline of the steps: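 Chemicals (0.002–200 uM, 10 points) pre-incubated 2 h with alginate-encapsulated induced male Sprague Dawley rat liver S9 or S9-free, then medium applied 24 h to VM7Luc4E2 cells; luciferase. Endpoint is per-concentration difference, S9-positive minus negative.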
Sequence of Estrogen receptor (Homo sapiens) (P03372 whole entry, looked up): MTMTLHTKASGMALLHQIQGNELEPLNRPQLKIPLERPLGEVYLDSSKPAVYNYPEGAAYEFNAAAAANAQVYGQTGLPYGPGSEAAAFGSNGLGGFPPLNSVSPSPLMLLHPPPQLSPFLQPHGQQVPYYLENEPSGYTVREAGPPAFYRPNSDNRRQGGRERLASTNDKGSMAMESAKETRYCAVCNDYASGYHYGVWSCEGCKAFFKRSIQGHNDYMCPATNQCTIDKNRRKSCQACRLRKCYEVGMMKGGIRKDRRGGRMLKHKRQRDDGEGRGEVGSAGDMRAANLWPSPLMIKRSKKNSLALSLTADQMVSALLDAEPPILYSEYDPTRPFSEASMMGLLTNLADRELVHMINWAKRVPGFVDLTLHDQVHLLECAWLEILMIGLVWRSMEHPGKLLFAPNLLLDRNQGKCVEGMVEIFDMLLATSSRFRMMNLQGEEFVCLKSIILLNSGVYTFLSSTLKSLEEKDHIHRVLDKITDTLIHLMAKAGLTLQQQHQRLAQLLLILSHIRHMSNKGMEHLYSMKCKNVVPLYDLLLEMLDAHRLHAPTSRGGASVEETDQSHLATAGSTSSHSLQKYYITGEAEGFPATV
With `CSc1nc(NC(C)C)nc(NC(C)C)n1`, the outcome was inactive.

Turning to `COP(=O)(OC)SCn1c(=O)oc2cc(Cl)cnc21`, the AC50 was 71.1 µM (active).

For `CCCCOC(=O)[C@@H](C)Oc1ccc(Oc2ccc(C#N)cc2F)cc1`, the result was inactive.

System in the next test: not listed separately
In words: CCTE_Shafer_MEA_dev_burst_rate: CCTE's Neural Network Formation Assay for Burst Rate, Shafer Lab (AID 2284042; active means hit-call score of the fitted dose curve at least 0.9, where 1 is the maximum; inactive means score below 0.9;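 on AC50: potency for loss of burst rate below DMSO control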). In outline:
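Primary rat cortical neurons on PEI-coated 48-well MEA plates (laminin added with cells at plating) (16 electrodes/well), exposed from plating to day 12, dosing renewed at DIV 5 and 9. Burst rate averaged over active electrodes, recorded DIV 5, 7, 9, 12, summarized as AUC; loss versus DMSO.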
Regarding `COP(=O)(OC)OC(Br)C(Cl)(Cl)Br` (centres undefined), the AC50 was 7.93 µM (active) and 13.3 µM (active).

Consider `CCOP(=S)(OCC)Oc1ccc([N+](=O)[O-])cc1`, for which the compound was classed as inactive.

As for `CCOP(=O)(NC(C)C)Oc1ccc(SC)c(C)c1` (centres undefined), the concentration at half-maximal activity (AC50) was 40.1 µM (active) and the call was inactive.

With `CCCSP(=O)(OCC)Oc1ccc(Br)cc1Cl` (centres undefined), the call was inactive.

In the case of `CON=C(C(=O)OC)c1ccccc1CON=C(C)c1cccc(C(F)(F)F)c1`, the AC50 was 655 nM (active) and 1.28 µM (active).

For the compound `CC(Oc1cccc(Cl)c1)C(=O)O` (centres undefined), the compound was called inactive.

As to `CCOP(=S)(OCC)Oc1cc(C)nc(C(C)C)n1`, the compound was classed as inactive.

With `CCCSP(=O)(OCC)SCCC`, the compound was called inactive.

For the compound `CCOP(=O)(OCC)Oc1cc(C)nc(C(C)C)n1`, the compound was classed as inactive.

For the compound `CCOP(=S)(OCC)OC(Cl)C(Cl)(Cl)Cl` (centres undefined), the AC50 was 77.2 µM (active) and 23.6 µM (active).

In the case of `S=C1NCCN1`, the outcome was inactive.

As to `CCOP(=O)(SC(C)CC)N1CCSC1=O` (centres undefined), the outcome was inactive.

For `CCCCSP(=O)(SCCCC)SCCCC`, the concentration at half-maximal activity (AC50) was 71.4 µM (active) and the call was inactive.

Values taken from PubChem BioAssay (EPA / NIEHS).
